Laboratory results from publication PMC4336329 (PLoS ONE, 2015).
Hit rate of the full screen: of about 310,000 compounds, about 2,200 (0.71%) showed an effect of 50% or more. Effects have a minus sign here. Shown is part of a subset that was picked to be rich in strong results.

Biological target: human ether-à-go-go-related gene (hERG) potassium channel (human, UniProt Q12809)
Test: primary screen, population patch clamp on CHO cells stably expressing hERG; higher = less effect of the substance

Chain of human ether-à-go-go-related gene (hERG) potassium channel (Q12809 whole entry, looked up): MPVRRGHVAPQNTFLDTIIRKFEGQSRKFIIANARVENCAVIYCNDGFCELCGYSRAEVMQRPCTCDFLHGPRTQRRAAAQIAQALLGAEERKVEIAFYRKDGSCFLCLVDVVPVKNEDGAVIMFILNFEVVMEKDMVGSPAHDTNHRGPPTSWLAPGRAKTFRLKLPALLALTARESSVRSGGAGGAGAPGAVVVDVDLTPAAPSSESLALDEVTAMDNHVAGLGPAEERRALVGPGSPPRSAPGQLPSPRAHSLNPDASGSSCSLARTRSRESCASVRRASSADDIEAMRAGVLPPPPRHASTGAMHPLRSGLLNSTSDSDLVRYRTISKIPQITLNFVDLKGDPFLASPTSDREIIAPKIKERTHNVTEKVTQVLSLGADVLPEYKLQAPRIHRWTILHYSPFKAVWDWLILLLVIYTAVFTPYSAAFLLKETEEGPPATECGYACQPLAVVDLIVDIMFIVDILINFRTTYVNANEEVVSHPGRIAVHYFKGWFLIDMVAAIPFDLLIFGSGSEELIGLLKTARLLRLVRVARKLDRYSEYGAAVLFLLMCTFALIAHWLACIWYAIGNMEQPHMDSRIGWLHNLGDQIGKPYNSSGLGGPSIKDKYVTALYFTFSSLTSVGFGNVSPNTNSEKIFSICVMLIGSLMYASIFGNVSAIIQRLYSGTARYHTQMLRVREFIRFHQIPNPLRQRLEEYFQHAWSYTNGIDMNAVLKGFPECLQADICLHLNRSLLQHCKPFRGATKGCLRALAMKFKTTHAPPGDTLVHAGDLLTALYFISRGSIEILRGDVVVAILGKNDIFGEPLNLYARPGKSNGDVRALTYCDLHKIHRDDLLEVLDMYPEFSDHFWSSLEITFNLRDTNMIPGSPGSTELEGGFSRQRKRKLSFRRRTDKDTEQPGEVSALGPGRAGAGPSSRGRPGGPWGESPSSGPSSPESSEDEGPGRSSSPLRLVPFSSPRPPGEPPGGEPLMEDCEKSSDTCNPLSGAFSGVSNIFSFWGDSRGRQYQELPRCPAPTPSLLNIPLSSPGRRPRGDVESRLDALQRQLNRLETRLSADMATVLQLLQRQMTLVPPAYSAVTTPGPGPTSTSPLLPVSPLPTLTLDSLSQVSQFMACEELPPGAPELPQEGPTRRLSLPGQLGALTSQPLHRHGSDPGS

Row | SMILES | hERG current change (%, negative = inhibition) at 1uM [%]
1 | COc1ccc(OCC(O)COc2ccc(C(=O)O)cc2)cc1 (stereo not drawn) | 8.21
2 | CCOC(=O)C1(Cc2cccc(OC)c2)CCN(Cc2cccn2-c2ccccn2)CC1 | -79.4
3 | CC(C)CCN1CCN(Cc2cccn2-c2nccs2)CC1CCO (stereo not drawn) | -17.6
4 | N#CCC1c2ccccc2CCN1C(=O)Nc1ccc(C(F)(F)F)cc1 (stereo not drawn) | -4.23
5 | NC(=O)C1CCN(C(=O)N2c3ccccc3Sc3ccccc32)CC1 | 0.149
6 | COc1cccc(OC)c1C(=O)Nc1nc2ccc([N+](=O)[O-])cc2s1 | 16.1
7 | Cc1cc(F)c(F)c(C(=O)N2CCC(C)CC2)c1Cl | 5.24
8 | CC(Sc1nc(-c2ccccc2)cc(C(F)(F)F)n1)C(=O)NCc1ccco1 (stereo not drawn) | 4.96
9 | Cc1ccccc1CN1CCN(CC(=O)NC(C)c2ccccc2)CC1 (stereo not drawn) | 3.82
10 | CCOC(=O)c1ccc(NC(=S)N(Cc2cccnc2)Cc2ccco2)cc1 | 7.3
11 | NC1=NC[C@@H](Cc2ccc(O)cc2)N1CCC12CC3CC(CC(C3)C1)C2 | 10.4
12 | CCN(CC)CCCNC(=O)C(C)n1c2ccccc2c2nc(=O)cc(C)n21 (stereo not drawn) | 12.7
13 | Cc1cc(=O)[nH]c(SCC(=O)c2ccc(C)c(C)c2)n1 | 18.1
14 | COc1cccc(CN2CCC(C(=O)N3CCN(c4ccccc4F)CC3)CC2)c1 | -20.8
15 | O=C(Cc1ccc(Cl)c(Cl)c1)Nc1ccc2[nH]c(=O)[nH]c2c1 | 4.75
16 | CC(C)CCN(C(=O)Nc1ccc(Cl)cc1)C1CCN(C(C)C)CC1 | -57.6
17 | CCOc1ccccc1OCC(=O)OCC(=O)c1c(N)n(CC(C)C)c(=O)n(C)c1=O | -9.86
18 | COc1ccc(C2OC(=O)CC2C(=O)N2CCN(c3cc(Cl)ccc3C)CC2)cc1OC (stereo not drawn) | 7.68
19 | O=C(CNC(=O)/C(=C\c1ccc(F)cc1)NC(=O)c1ccccc1)OCc1ccccc1 | -69

Row | SMILES | hERG current change (%, negative = inhibition) at 1uM [%]
20 | C[n+]1c2n(c3ccccc31)N=C(c1ccccc1)CS2.[Br-] | -17.3
21 | Cc1ccc(S(=O)(=O)N2CCN(C(=O)c3cccs3)CC2)cc1C | 2.03
22 | CC1CCCCC1NC(=O)CCn1c(=O)sc2ccccc21 (stereo not drawn) | 18
23 | O=C(O)c1cn(Cc2ccccc2)c2ccccc2c1=O | -43.6
24 | CCc1ccc(CN(C)C(=O)C2CCC(=O)N(Cc3cccc(OC)c3)C2)nc1 (stereo not drawn) | 4.11
25 | CCOc1ccccc1CN1CCCC(C(=O)c2ccc(OC)c(OC)c2)C1 (stereo not drawn) | -51.1
26 | COc1cc(C2NC(=O)C(C#N)=C(S)N2c2ccc(C)cc2)ccc1OC(C)C (stereo not drawn) | 9.81
27 | COc1ccc(CNC(=O)C2(CC3CC(c4ccccc4)=NO3)CCN(C(=O)C3CCCC3)CC2)cc1 (stereo not drawn) | -67.1
28 | CCc1ccc2oc(C(=O)N3CCN(c4ccccc4OC)CC3)cc(=O)c2c1 | -57.4
29 | CCN1/C(=C\C=C\C2=[N+](CC)c3ccccc3C2(C)C)C(C)(C)c2ccccc21.[O-][Cl+3]([O-])([O-])[O-] | -86.1
30 | Cc1ccc(Nc2nc(N)nc(CN3CCN(Cc4ccc5c(c4)OCO5)CC3)n2)cc1Cl | -34.6
31 | Cc1cc2c(=O)n(Cc3ccco3)c(SCC(=O)N3CCCc4ccccc43)nc2s1 | 0.209
32 | O=C(NC1CCN(Cc2ccccc2)CC1)c1ccc2c(c1)[nH]c(=O)n2Cc1ccc(F)cc1 | 6.14
33 | CCCCCCN1C2=NCCN2c2ccccc21.Cl | -82.3
34 | CN(C)/C=C/C(=O)c1ccccc1F | 4.57
35 | CC1CCN(CCCOc2ccc(OCc3ccccc3)cc2)CC1.O=C(O)C(=O)O | -14.1
36 | BrCC1C[n+]2c(SCc3ccccc3)nc3sc4c(c3c2O1)CCCC4.[Br-] (stereo not drawn) | 10.3
37 | Cc1ccc(S(=O)(=O)N2CCOCC2)cc1C(=O)N1CCC(Cc2ccccc2)CC1 | 11.2
38 | Cc1ccc(S(=O)(=O)Nc2cccc(Cl)c2)cc1NC(=O)c1cccnc1 | 5.21

Row | SMILES | hERG current change (%, negative = inhibition) at 1uM [%]
39 | COc1ccccc1N1CCN(C(=O)c2cn(C)c3ccc(S(=O)(=O)N4CCOCC4)cc3c2=O)CC1 | 13.1
40 | O=C(CCN1CCN(C/C=C/c2ccccc2)CC1)Nc1ccccc1 | -79
41 | COc1ccc(N2C(=O)/C(=C\c3ccco3)N=C2SCC(=O)N(C(C)C)C(C)C)cc1Cl | 20.1
42 | COc1ccc(CSC2=NCCN2)cc1Br | 10.8
43 | Cc1ccccc1OCC(O)CN1CCCCC1.Cl (stereo not drawn) | 16.2
44 | O=C(COc1ccc(S(=O)(=O)N2CCOCC2)cc1)N1CCCCCC1 | 25.1
45 | O=C(Nc1ncn[nH]1)c1ccc([N+](=O)[O-])cc1[N+](=O)[O-] | 18.3
46 | C/C(=N\N=C(c1ccccc1)c1ccccc1)c1ccco1 | 5.46
47 | CCOc1ccccc1CN1CCCC(C(=O)c2cc(F)ccc2F)C1 (stereo not drawn) | -16.6
48 | O=C(CCc1nnc(CCc2ccccc2)o1)NC(c1cccnc1)C(F)(F)F (stereo not drawn) | -0.569
49 | CCOC(=O)N1CCN(CC(=O)Nc2ccc([N+](=O)[O-])cc2C(=O)Nc2ccccc2F)CC1 | -5.13
50 | CC(C)OCP(=O)(c1ccccc1)c1ccccc1 | 6.74
51 | COc1ccc(CN(CCN(C)C)c2ccccn2)cc1.O=C(O)/C=C\C(=O)O | -0.0995
52 | O=C(CN1CCN(C(=O)c2cccs2)CC1)Nc1ccc(Br)cc1 | -68.2
53 | CN1CCN(c2ccc(S(=O)(=O)N3CCCCC3)cc2NC(=O)Cc2ccc(Cl)cc2)CC1 | -50.6
54 | Cl.O=C(NCCN1CCCC1)c1ccc(Cl)cc1Cl | 16.6
55 | COc1ccc(CC(O)CC2c3c(cc4c(c3OC)OCO4)CCN2C)cc1.Cl (stereo not drawn) | -51.8
56 | COc1ccc(C(=O)CN(C(=O)c2ccc(Cl)cc2)N2C(=O)C3CCCCC3C2=O)cc1 (stereo not drawn) | 10.8
57 | CCCCn1c(=N)n(CC(O)COc2ccc(C)cc2)c2ccccc21.Cl (stereo not drawn) | -77
